Among the test systems are HCT-15 colon; HT29 colon; SNB-75 CNS; SNB-19 CNS; U251 CNS; PC-3 prostate; UACC-62 melanoma; LOX IMVI melanoma; SK-MEL-28 melanoma; SK-MEL-2 melanoma; EKVX NSCLC; SN12C renal; UO-31 renal; TK-10 renal; ACHN renal; CAKI-1 renal; A498 renal; CCRF-CEM leukemia; MOLT-4 leukemia.
What all share (experiment): NCI-60 one-dose screen, 48 h (100 = growth as untreated, 0 = no growth, -100 = all killed)
Another assay concerns SK-MEL-5 melanoma. Conditions: 10 µM unless noted.

Molecules are shown by their SMILES. Values joined by “and” are separate entries in the source; they are usually repeats but may differ in a detail not shown here. Equal values may be shown once. About 83,000 compounds went through this panel and 20% of them were active in at least one assay; those are over-represented in the sample as a whole.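 Values shown are percent growth following 48 h exposure of cells in 96-well plates to a single concentration of compound; below 10 was considered active.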 A number with no mark means an inactive call. Active and inactive are the calls of the source.

For the compound `CCOC(=O)c1cnn(CC(O)CC)c1NC(=O)NCc1ccccc1C(F)(F)F` (centres undefined), the growth in the assay with HCT-15 colon (10 µM unless noted) is 103%; with HT29 colon (10 µM unless noted), 86.5%; with SNB-75 CNS (10 µM unless noted), 96%; with SNB-19 CNS (10 µM unless noted) it was 104%; in the assay with U251 CNS (10 µM unless noted) it was 101%; in the assay with PC-3 prostate (10 µM unless noted), 90.8%. The growth in the assay with SK-MEL-5 melanoma is 97.6%; with UACC-62 melanoma (10 µM unless noted), 88.5%; in the assay with LOX IMVI melanoma (10 µM unless noted) it was 95.5%; in the assay on SK-MEL-28 melanoma (10 µM unless noted), 108%; with SK-MEL-2 melanoma (10 µM unless noted), 87.3%; in the assay on EKVX NSCLC (10 µM unless noted) it was 91.8%. Besides, the growth is 101% with SN12C renal (10 µM unless noted); 77.6% in the assay with UO-31 renal (10 µM unless noted); 101% in the assay on TK-10 renal (10 µM unless noted); 102% in the assay on ACHN renal (10 µM unless noted); 77.6% with CAKI-1 renal (10 µM unless noted); 105% in the assay with A498 renal (10 µM unless noted). Also, in the assay with CCRF-CEM leukemia (10 µM unless noted), the growth was 84.9%.

On to `CN(C)CCNc1ncc(F)c(-c2cnc3cc(-c4cnn(C)c4)ccn23)n1`, for which the growth was 99.2% in the assay on HCT-15 colon (0.005 µM); 31.2% in the assay with HCT-15 colon (30 µM); 99.7% in the assay with HT29 colon (0.005 µM); 42.8% with HT29 colon (30 µM); 100% with SNB-75 CNS (0.005 µM); 50% with SNB-75 CNS (30 µM). Further, the growth in the assay on SNB-19 CNS (0.005 µM) was 97%; with SNB-19 CNS (30 µM), 73.4%; in the assay with U251 CNS (0.005 µM), 96.3%; in the assay with U251 CNS (30 µM), 75.9%; in the assay on PC-3 prostate (0.005 µM), 103%; in the assay with PC-3 prostate (30 µM), 44.9%. Further, the growth with SK-MEL-5 melanoma is 101% [0.005 µM]; with UACC-62 melanoma (0.005 µM), 98%; in the assay on UACC-62 melanoma (30 µM), 82.7%; with LOX IMVI melanoma (0.005 µM), 98.6%; in the assay with LOX IMVI melanoma (30 µM), 19.9%; with SK-MEL-28 melanoma (0.005 µM), 105%. In addition, the growth with SK-MEL-28 melanoma (30 µM) was 96.7%; in the assay on SK-MEL-2 melanoma (0.005 µM), 109%; in the assay with SK-MEL-2 melanoma (30 µM) it was 64.6%; with EKVX NSCLC (0.005 µM), 97%; with EKVX NSCLC (30 µM) it was 70.1%; in the assay on SN12C renal (0.005 µM) it was 98.4%. The growth in the assay with SN12C renal (30 µM) is 30.7%; in the assay on UO-31 renal (0.005 µM), 94%; in the assay on UO-31 renal (30 µM), 17.1%; with TK-10 renal (0.005 µM), 105%; in the assay on TK-10 renal (30 µM) it was 56.4%; in the assay on ACHN renal (0.005 µM), 96.7%. Moreover, the growth in the assay with ACHN renal (30 µM) is 15.5%; in the assay on CAKI-1 renal (0.005 µM) it was 99.5%; in the assay with CAKI-1 renal (30 µM), 15.5%; in the assay with A498 renal (0.005 µM), 99%; with A498 renal (30 µM), 41.9%; in the assay with CCRF-CEM leukemia (0.005 µM), 101%. The figures for the growth in the assay with CCRF-CEM leukemia (30 µM), in the assay on MOLT-4 leukemia (0.005 µM) and with MOLT-4 leukemia (30 µM) were 14.1%, 104% and 1.39% (active), respectively.

`ON=C1CCCCCCCC1`: the growth in the assay with HCT-15 colon (10 µM unless noted) is 105%; with HT29 colon (10 µM unless noted) it was 104% and 110%; in the assay with SNB-75 CNS (10 µM unless noted), 101% and 80.7%; in the assay on SNB-19 CNS (10 µM unless noted), 106% and 104%; with U251 CNS (10 µM unless noted), 107% and 110%; with PC-3 prostate (10 µM unless noted), 95.3% and 104%. Moreover, the growth in the assay on SK-MEL-5 melanoma is 106%; in the assay with UACC-62 melanoma (10 µM unless noted), 103% and 110%; with LOX IMVI melanoma (10 µM unless noted) it was 95.4% and 102%; in the assay on SK-MEL-28 melanoma (10 µM unless noted) it was 105% and 113%; with SK-MEL-2 melanoma (10 µM unless noted), 94.9% and 100%; in the assay on EKVX NSCLC (10 µM unless noted) it was 108%. Besides, the growth in the assay on SN12C renal (10 µM unless noted) was 97.2% and 102%; in the assay with UO-31 renal (10 µM unless noted), 79.9% and 85.4%; with TK-10 renal (10 µM unless noted) it was 100%; in the assay on ACHN renal (10 µM unless noted), 98.6% and 105%; in the assay with CAKI-1 renal (10 µM unless noted), 105% and 99.8%; in the assay with A498 renal (10 µM unless noted), 102% and 105%. In addition, the growth with CCRF-CEM leukemia (10 µM unless noted) is 107% and 101%.

With `OB(O)c1ccsc1-c1nc2ccc3[nH]ncc3c2c2c1CCCC2`, the growth is 31.3% in the assay on HCT-15 colon (10 µM unless noted); 45.9% with HT29 colon (10 µM unless noted); 35.2% in the assay on SNB-75 CNS (10 µM unless noted); 76.1% in the assay on SNB-19 CNS (10 µM unless noted); 65.9% in the assay with U251 CNS (10 µM unless noted); 69.4% with PC-3 prostate (10 µM unless noted). Also, the growth was 57.6% in the assay on SK-MEL-5 melanoma; 45.2% in the assay with UACC-62 melanoma (10 µM unless noted); 41.1% in the assay with LOX IMVI melanoma (10 µM unless noted); 72.8% in the assay on SK-MEL-28 melanoma (10 µM unless noted); 55.9% in the assay on SK-MEL-2 melanoma (10 µM unless noted); 34.7% in the assay with EKVX NSCLC (10 µM unless noted). The growth in the assay on SN12C renal (10 µM unless noted) was 56.4%; in the assay with UO-31 renal (10 µM unless noted), 38.3%; with TK-10 renal (10 µM unless noted), 48.7%; in the assay on ACHN renal (10 µM unless noted), 23.3%; with CAKI-1 renal (10 µM unless noted) it was 13.7%; with A498 renal (10 µM unless noted) it was -2.71% (active). The growth in the assay with CCRF-CEM leukemia (10 µM unless noted) was 56.2%.

`c1ccc(Cc2cccc[n+]2C(c2ccccc2)c2ccccc2)cc1`: the growth in the assay with HCT-15 colon (10 µM unless noted) is 93.1%; with HT29 colon (10 µM unless noted) it was 31.8%; in the assay on SNB-75 CNS (10 µM unless noted), 50.8%; in the assay with SNB-19 CNS (10 µM unless noted), 58.1%; in the assay with U251 CNS (10 µM unless noted), 42.5%; in the assay on PC-3 prostate (10 µM unless noted), 35.8%. In addition, the growth was 14.5% in the assay on SK-MEL-5 melanoma; 37.7% with UACC-62 melanoma (10 µM unless noted); 58.2% with LOX IMVI melanoma (10 µM unless noted); 41.6% in the assay with SK-MEL-28 melanoma (10 µM unless noted); 11.6% with SK-MEL-2 melanoma (10 µM unless noted); 30% in the assay with EKVX NSCLC (10 µM unless noted). Further, the growth in the assay on SN12C renal (10 µM unless noted) is 71.5%; with UO-31 renal (10 µM unless noted) it was 82.7%; in the assay on TK-10 renal (10 µM unless noted), 62.9%; in the assay with ACHN renal (10 µM unless noted), 94.7%; in the assay on CAKI-1 renal (10 µM unless noted), 94.4%; in the assay on A498 renal (10 µM unless noted), 90.1%.

Values taken from PubChem BioAssay (NCI).
